The whole screen tested about 39,000 compounds, of which about 500 (1.3%) were called active. The sample as a whole holds a higher share of actives than the screen did.
tested on: S. aureus RN4220; test: growth inhibition call (relative growth <= 0.2); settings: 50 µM

Growth inhibition call, active:
O=C(Nc1ccc(Cl)cc1)Nc1ccc(Cl)c(Cl)c1, CCCN(C)C[C@H]1OCCCC[C@H](C)Oc2ccc(NC(=O)Nc3ccc(C(F)(F)F)cc3)cc2C(=O)N([C@@H](C)CO)C[C@H]1C, C[C@H](CO)N1C[C@H](C)[C@H](CN(C)Cc2ccccc2)Oc2ccc(NC(=O)Nc3ccc(C(F)(F)F)cc3)cc2C1=O, O=C(O)P(=O)(O)O, Cc1noc(C)c1NC(=O)Nc1ccc2c(c1)C(=O)N([C@H](C)CO)C[C@H](C)[C@H](CN(C)C(=O)Nc1ccc(C(F)(F)F)cc1)O2

Growth inhibition call, inactive:
OC[C@@H]1CCCN1, Cc1ccc(C)c(OCCCC(C)(C)C(=O)O)c1, COc1cccc(NC(=O)C[C@@H]2CC[C@@H]3[C@H](COc4ccc(NC(=O)C5CCOCC5)cc4C(=O)N3C)O2)c1, C[C@@H]1CN([C@H](C)CO)C(=O)c2cc(NS(=O)(=O)c3ccccc3)ccc2O[C@@H](C)CCCCO[C@@H]1CN(C)C(=O)c1ccccc1, CN[C@H]1CN(c2ccc3c(=O)c(C(=O)O)cn(-c4nccs4)c3n2)C[C@@H]1OC, O=C1O[C@H](c2ccccc2)[C@H](c2ccccc2)N2[C@H]1[C@@H](C(=O)N1CCCCCCC1)[C@]1(C(=O)Nc3ccc(C#CC4=CCCCC4)cc31)[C@H]2c1ccc(O)cc1, OC1OC(c2ccc(Cl)c(Cc3ccc(OC4CCOC4)cc3)c2)C(O)C(O)C1O (centres undefined), Cc1ccc2c(c1)c1nc3ccccc3nc1n2Cc1ccccc1, Oc1ccc(O)cc1, Nc1ccc(-n2cc(CCC(=O)NO)nn2)cc1, COc1cccc(-c2ccc3c(c2)O[C@H](CN(C)C(=O)C2CC2)[C@@H](C)CN([C@@H](C)CO)S3(=O)=O)c1, C[C@@H]1O[C@@H](O[C@H]2[C@H](Oc3cc(O)c4c(c3)O[C@H](c3ccc(O)cc3)CC4=O)O[C@H](CO)[C@@H](O)[C@@H]2O)[C@H](O)[C@H](O)[C@H]1O, C[C@@H]1CN([C@H](C)CO)C(=O)CCCn2nncc2CO[C@H]1CN(C)C(=O)Nc1ccnc(N2CCOCC2)c1, CN(C)CCCNC(=O)C[C@@H]1CC[C@@H]2[C@H](COc3ccc(NC(=O)c4cccc(F)c4)cc3C(=O)N2C)O1, COc1ccc(NC(=O)Nc2ccc3c(c2)C(=O)N([C@@H](C)CO)C[C@H](C)[C@@H](CN(C)S(=O)(=O)c2ccc(Cl)cc2)OCCCC[C@H](C)O3)cc1, Cc1cccc(N2C[C@@H](CN)OC2=O)c1, CC(=O)N1[C@H](CO)[C@H](c2ccccc2)[C@H]1CNC(=O)CN1CCOCC1, CC(=O)c1ccccc1OC[C@@H](O)CN(CCO)CCO, C[C@@H]1CCCCO[C@H](CN(C)Cc2ccc(C(F)(F)F)cc2)[C@H](C)CN([C@@H](C)CO)C(=O)c2cc(N(C)C)ccc2O1

— the antibiotic and cytotoxicity screens of Wong et al. (2023)
